Eight compounds from ChEMBL document CHEMBL3988442, “University of Dundee, Small-Polar-MMV Screening Library” (2021) can be followed below.

What all share (design): scale not given: direction of the effect not stated beside the values
The target in experiment [1] is Protein translocase subunit SecA (Escherichia coli (strain K12)) (UniProt P10408). Nature of the experiment: Assay to Identify E. coli SecA ATPase Inhibitors. It is filed as functional. As to conditions: 30 µM.
The target of experiment [2] is T1, Ubiquitin-activating enzyme e1, putative (Leishmania donovani (strain BPK282A1)) (UniProt E9BSI1).
T1 sequence (whole entry): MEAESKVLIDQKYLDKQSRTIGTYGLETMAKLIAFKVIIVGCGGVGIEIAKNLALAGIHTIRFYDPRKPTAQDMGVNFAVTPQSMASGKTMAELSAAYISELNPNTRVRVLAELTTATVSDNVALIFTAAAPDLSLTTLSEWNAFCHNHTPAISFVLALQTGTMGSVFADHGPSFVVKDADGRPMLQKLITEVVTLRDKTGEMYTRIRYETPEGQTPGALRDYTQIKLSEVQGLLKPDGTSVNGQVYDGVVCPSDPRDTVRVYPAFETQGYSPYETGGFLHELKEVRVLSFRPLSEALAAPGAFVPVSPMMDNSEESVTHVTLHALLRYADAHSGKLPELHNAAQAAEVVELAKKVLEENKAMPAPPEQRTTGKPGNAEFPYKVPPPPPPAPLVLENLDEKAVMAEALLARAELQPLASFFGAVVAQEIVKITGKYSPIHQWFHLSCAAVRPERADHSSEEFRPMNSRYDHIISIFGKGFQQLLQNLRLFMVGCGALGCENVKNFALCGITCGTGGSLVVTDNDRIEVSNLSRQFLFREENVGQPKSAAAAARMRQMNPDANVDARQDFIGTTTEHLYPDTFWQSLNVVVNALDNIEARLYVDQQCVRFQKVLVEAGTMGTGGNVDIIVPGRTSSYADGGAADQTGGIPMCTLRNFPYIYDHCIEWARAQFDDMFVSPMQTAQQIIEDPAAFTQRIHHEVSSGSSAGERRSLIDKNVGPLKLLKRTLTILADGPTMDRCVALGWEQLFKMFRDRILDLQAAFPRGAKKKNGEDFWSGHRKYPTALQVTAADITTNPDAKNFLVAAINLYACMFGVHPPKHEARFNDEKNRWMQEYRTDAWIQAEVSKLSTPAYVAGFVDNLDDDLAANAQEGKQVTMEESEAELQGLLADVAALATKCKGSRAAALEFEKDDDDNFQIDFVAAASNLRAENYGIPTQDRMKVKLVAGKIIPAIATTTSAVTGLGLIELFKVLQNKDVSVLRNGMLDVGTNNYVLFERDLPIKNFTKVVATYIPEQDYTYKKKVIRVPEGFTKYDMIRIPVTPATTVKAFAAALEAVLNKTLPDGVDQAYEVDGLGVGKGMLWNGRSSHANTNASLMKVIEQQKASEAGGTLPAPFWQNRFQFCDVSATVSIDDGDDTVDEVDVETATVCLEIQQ
Nature of the experiment: Leishmania donovani Ubiquitin Activating Enzyme (LdE1). It is filed as functional. As to conditions: 30 µM.

Experiment [3] addresses Sialic acid-binding Ig-like lectin 9 (Homo sapiens) (UniProt Q9Y336). Nature of the experiment: Hs-Siglec9 ALPHAscreen SOP 20170721. As to conditions: 10 µM.
A further experiment has as its system Trypanosoma cruzi. Nature of the experiment: Trypanosoma cruzi phosphomannomutase and mannose-1-phosphate guanylyltransferase assay. It is filed as functional. As to conditions: 10 µM.
Experiment [4] has as its target T2, Arginase-2, mitochondrial (Homo sapiens) (UniProt P78540).
T2 sequence (whole entry): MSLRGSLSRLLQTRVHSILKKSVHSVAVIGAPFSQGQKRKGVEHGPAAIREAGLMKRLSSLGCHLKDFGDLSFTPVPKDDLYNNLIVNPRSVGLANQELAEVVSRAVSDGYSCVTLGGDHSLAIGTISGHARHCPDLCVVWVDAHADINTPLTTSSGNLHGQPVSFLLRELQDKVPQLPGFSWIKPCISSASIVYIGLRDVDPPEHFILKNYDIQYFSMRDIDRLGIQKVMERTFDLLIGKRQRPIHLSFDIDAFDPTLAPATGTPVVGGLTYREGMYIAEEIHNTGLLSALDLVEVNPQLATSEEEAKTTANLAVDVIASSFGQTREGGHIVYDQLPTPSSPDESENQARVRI
Nature of the experiment: in vitro enzyme assay to detect the production of urea directly proportional to the activity of Arginase II. Further: in the data most compounds retested in dose-response had high values. As to conditions: 33.3 µM. It is filed as functional.

Experiment [5] concerns the target T3, Proteasome subunit beta (Trypanosoma cruzi) (UniProt O96673).
T3 sequence (whole entry): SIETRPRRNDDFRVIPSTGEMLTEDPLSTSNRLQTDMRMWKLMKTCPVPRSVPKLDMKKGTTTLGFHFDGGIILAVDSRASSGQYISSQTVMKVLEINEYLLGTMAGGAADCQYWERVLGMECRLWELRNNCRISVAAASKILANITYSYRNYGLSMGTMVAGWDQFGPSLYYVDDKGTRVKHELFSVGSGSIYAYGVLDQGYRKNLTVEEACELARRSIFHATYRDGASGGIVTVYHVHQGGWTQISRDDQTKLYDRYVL
Nature of the experiment: Trypanosoma cruzi proteasome chymotrypsin-like activity (TcProtChymo) assay. Further: in the data most compounds retested in dose-response had high values. Conditions: 9.37 µM. It is filed as functional.

The species entered for a further experiment is Homo sapiens. Nature of the experiment: To identify inhibition of the IFN signalling (Jak-Stat) pathway via expression of an eGFP reporter gene under the control of an IFN-stimulated response element (ISRE) containing MxA promoter. It is filed as functional. As to conditions: 30 µM. Background: A reporter such as luciferase makes a cellular process visible.

Experiment [6] has as its target T4, Tyrosyl-tRNA synthetase, putative (Trypanosoma cruzi (strain CL Brener)) (UniProt Q4DSP6).
T4 sequence (whole entry): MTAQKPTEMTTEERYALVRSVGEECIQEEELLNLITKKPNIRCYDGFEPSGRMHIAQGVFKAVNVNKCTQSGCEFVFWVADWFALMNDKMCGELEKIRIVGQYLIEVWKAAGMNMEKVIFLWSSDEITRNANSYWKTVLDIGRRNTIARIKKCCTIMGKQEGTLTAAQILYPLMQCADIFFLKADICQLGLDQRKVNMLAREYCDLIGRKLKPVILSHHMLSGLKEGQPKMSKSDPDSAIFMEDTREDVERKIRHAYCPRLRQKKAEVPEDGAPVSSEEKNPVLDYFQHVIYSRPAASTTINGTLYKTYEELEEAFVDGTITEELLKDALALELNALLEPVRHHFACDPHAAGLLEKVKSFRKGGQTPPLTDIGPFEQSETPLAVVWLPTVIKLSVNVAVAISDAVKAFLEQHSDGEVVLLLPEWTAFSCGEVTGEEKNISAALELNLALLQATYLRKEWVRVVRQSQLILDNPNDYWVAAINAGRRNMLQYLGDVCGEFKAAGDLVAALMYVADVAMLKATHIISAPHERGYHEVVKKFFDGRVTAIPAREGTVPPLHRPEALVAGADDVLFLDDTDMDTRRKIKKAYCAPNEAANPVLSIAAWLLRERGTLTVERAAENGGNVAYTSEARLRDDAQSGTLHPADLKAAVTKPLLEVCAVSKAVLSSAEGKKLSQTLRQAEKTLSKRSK
Nature of the experiment: Trypanosoma cruzi tyrosyl tRNA synthetase (TcYRS) _High Tyrosine SOP. Further: in the data most compounds retested in dose-response had high values. Conditions: 30 µM. It is filed as functional.

The target in experiment [7] is T4, Tyrosyl-tRNA synthetase, putative (Trypanosoma cruzi (strain CL Brener)). Nature of the experiment: Trypanosoma cruzi tyrosyl tRNA synthetase (TcYRS) SOP. It is filed as functional. Conditions: 30 µM.
Experiment [8] concerns the target Chromo domain-containing protein 1 (Saccharomyces cerevisiae (strain ATCC 204508 / S288c) (Baker's yeast)) (UniProt P32657). Nature of the experiment: ScCHD-1 Enzyme Inhibition Assay. Further: in the data most compounds retested in dose-response had high values. It is filed as functional. Conditions: 30 µM.

Each structure is given as a SMILES string. For some assays here: Measured potencies and affinities stand elsewhere.

Sequence of Protein translocase subunit SecA (Escherichia coli (strain K12)) (P10408 whole entry): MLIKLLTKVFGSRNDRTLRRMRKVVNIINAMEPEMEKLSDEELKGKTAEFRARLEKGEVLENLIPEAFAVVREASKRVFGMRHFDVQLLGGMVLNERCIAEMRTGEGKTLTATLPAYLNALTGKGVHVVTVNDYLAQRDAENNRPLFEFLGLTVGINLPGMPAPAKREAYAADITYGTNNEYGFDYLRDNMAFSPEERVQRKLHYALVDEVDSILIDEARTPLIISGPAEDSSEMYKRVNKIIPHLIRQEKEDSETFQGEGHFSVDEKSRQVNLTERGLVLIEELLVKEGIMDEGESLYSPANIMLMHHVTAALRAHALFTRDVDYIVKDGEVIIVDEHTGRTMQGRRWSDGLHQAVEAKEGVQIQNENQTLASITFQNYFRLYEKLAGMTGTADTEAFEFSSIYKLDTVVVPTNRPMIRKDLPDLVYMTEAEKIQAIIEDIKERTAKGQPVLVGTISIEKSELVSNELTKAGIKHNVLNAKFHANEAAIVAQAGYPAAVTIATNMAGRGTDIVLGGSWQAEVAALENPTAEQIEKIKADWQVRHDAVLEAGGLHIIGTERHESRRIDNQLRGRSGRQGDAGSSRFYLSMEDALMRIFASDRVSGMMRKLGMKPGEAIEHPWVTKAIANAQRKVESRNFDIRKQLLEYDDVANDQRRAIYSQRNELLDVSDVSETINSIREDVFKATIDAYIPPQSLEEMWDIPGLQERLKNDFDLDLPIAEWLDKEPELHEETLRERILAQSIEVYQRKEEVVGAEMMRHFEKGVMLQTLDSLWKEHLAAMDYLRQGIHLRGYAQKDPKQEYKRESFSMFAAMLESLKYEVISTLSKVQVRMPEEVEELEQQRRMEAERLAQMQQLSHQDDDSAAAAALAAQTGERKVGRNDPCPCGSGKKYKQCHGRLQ
Sequence of Chromo domain-containing protein 1 (Saccharomyces cerevisiae (strain ATCC 204508 / S288c) (Baker's yeast)) (P32657 whole entry, the tested form may be a part): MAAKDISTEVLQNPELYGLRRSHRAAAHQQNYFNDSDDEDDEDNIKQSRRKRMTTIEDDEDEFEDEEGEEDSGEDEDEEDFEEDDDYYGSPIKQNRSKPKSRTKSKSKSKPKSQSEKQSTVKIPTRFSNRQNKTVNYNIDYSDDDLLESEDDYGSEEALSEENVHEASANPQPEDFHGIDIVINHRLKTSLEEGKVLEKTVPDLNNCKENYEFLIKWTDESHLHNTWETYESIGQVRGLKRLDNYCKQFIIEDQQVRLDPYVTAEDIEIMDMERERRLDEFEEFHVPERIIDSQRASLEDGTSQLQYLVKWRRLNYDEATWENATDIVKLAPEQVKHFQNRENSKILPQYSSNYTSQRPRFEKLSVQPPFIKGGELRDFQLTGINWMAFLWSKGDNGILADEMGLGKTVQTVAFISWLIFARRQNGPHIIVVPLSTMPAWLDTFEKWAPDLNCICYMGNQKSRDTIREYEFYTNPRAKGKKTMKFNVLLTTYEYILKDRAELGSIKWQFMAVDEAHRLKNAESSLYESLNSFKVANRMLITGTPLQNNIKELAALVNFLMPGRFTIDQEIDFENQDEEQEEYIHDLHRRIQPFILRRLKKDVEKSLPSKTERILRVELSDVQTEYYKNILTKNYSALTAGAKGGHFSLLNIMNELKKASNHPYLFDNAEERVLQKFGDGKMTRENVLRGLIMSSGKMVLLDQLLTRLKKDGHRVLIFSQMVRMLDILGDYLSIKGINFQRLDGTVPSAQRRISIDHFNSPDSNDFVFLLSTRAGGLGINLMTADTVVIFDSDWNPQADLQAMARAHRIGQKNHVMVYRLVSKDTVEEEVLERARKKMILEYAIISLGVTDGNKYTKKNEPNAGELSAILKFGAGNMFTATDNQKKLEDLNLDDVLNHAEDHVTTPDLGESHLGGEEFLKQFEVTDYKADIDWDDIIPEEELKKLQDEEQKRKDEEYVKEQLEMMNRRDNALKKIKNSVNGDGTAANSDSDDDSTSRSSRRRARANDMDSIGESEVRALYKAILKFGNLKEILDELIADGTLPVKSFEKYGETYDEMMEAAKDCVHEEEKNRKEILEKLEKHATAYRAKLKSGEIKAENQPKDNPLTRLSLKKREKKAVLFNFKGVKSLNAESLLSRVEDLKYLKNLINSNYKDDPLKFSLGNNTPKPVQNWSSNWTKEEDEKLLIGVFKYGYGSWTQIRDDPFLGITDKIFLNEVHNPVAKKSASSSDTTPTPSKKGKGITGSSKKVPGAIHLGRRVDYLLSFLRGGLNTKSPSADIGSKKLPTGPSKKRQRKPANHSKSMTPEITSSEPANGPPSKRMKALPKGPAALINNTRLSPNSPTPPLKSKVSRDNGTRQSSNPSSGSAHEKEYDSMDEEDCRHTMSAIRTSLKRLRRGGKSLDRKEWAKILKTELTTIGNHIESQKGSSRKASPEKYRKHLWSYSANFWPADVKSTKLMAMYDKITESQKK
Sequence of Sialic acid-binding Ig-like lectin 9 (Homo sapiens) (Q9Y336 whole entry): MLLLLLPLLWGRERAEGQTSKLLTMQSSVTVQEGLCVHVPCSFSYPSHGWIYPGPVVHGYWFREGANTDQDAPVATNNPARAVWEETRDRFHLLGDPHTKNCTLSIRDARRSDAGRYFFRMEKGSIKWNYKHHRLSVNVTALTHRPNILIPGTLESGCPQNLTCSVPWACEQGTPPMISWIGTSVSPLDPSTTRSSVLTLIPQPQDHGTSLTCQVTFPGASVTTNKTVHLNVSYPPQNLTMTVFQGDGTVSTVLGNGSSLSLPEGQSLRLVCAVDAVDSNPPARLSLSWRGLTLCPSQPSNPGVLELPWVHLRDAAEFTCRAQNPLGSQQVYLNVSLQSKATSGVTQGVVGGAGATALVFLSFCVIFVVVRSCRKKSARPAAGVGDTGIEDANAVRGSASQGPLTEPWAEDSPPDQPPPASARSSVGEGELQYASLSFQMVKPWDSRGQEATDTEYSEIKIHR

Consider `O=C(c1ccc(F)cc1Cl)N1CCC(Nc2cccnn2)CC1`, for which the Percent Effect in experiment [1] was -3.11%; in experiment [2], 18.2%; in experiment [3], 7.17%; in the experiment on Trypanosoma cruzi, 5.41%; in [4], -4.71%; in [5], 7.37%. In addition, the Percent Effect in the experiment listed under Homo sapiens was 15.6%; in experiment [6] it was 5.88%; in experiment [7], 18.8%; in [8], -15.5%.

Regarding `c1ccc(CN2CCc3nnc(CN4CCCCC4)n3CC2)nc1`, the Percent Effect in experiment [1] was -8.66%; in [2], 1.3%; in experiment [3], -4.58%; in the experiment with Trypanosoma cruzi, -3.41%; in experiment [4], -4.86%; in experiment [5], 18.1%. In addition, the Percent Effect in the experiment listed under Homo sapiens is 0.921%; in experiment [6], 0.526%; in [7], 2.56%; in experiment [8], -0.472%.

As to `COc1c(C2CCCN2Cc2c(C)noc2C)c(C)nn1C` (stereo not given), the Percent Effect was -5.49% in experiment [1]; -2.67% in experiment [2]; 0.668% in experiment [3]; 5.82% with Trypanosoma cruzi; 1.33% in experiment [4]; 6.19% in [5]. Besides, the Percent Effect was -12.5% in the experiment listed under Homo sapiens, 0.526% in [6], 5.13% in experiment [7] and -8.53% in [8].

`CCO[C@@H]1CO[C@@]2(CCCN(S(=O)(=O)c3cccnc3)C2)C1`: the Percent Effect in experiment [1] is -2.66%; in experiment [2], 11.7%; in [3], -9.59%; in the experiment with Trypanosoma cruzi, -4.97%; in [4], 3.64%; in [5], 18.3%. Also, the Percent Effect in the experiment listed under Homo sapiens was 6.27%; in experiment [6], 5.79%; in [7], 5.13%; in experiment [8], 2.99%.

For `Cc1cnn(CCNCc2nnc(C3CC3)o2)c1`, the Percent Effect in [1] is 2.37%; in [2], 26%; in [3] it was -7.5%; with Trypanosoma cruzi, 0.746%; in [4], -8.4%; in experiment [5], 16%. Also, the Percent Effect is 32.1% in the experiment filed under Homo sapiens, 6.86% in [6], 28.2% in [7] and -8.53% in experiment [8].

Turning to `CCN(Cc1cccc2c1OCO2)C(=O)C(C)c1cccnc1` (stereo not given), the Percent Effect is -0.831% in experiment [1]; 7.79% in [2]; 4.03% in [3]; 5.78% with Trypanosoma cruzi; 8.4% in [4]; -0.702% in experiment [5]. Further, the Percent Effect in the experiment listed under Homo sapiens was 4.49%; in [6], 3.92%; in experiment [7] it was 11.8%; in [8], -5.71%.

For `Cc1occc1C(=O)N1CCC2(CCC(C(=O)NCC3CC3)O2)CC1` (stereo not given), the Percent Effect in experiment [1] is -0.841%; in experiment [2], 19.5%; in experiment [3], 1.13%; with Trypanosoma cruzi, -0.75%; in experiment [4], 1.83%; in experiment [5], 13%. The Percent Effect in the experiment listed under Homo sapiens was 6.84%; in experiment [6], 11.6%; in [7], 20%; in experiment [8], -4.43%.

On to `Cc1[nH]c(=O)c(C#N)cc1C(=O)N1C[C@@H](CN2CCCC2)C[C@H](CO)C1`, for which the Percent Effect was -6.79% in experiment [1]; -8.11% in experiment [2]; -1.68% in experiment [3]; -2.81% in the experiment on Trypanosoma cruzi; 3.85% in experiment [4]; -5.82% in experiment [5]. The Percent Effect in the experiment listed under Homo sapiens is 21.2%; in experiment [6], -0.532%; in [7], -2.44%; in experiment [8], 2.93%.
